Measurements from the supplement of paper PMC11732987, “Enantioselective OTUD7B fragment discovery through chemoproteomics screening and high-throughput optimisation” (Communications Chemistry, 2025).

How the values were obtained:
Assay in all cases: log2 ratio of Biotin-Ahx-Ub-VS probe labelling (fragment/DMSO); higher = less target engagement (more negative = stronger competition), active = hit call of the paper (q ≤ 0.05, log2 ratio ≤ -1)
Conditions in all cases: compound concentration: 200 uM; treatment time: 3 h
USP34 = USP34 (UniProt Q70CQ2)
Chain of USP34 (Q70CQ2 whole entry, the tested form may be a part): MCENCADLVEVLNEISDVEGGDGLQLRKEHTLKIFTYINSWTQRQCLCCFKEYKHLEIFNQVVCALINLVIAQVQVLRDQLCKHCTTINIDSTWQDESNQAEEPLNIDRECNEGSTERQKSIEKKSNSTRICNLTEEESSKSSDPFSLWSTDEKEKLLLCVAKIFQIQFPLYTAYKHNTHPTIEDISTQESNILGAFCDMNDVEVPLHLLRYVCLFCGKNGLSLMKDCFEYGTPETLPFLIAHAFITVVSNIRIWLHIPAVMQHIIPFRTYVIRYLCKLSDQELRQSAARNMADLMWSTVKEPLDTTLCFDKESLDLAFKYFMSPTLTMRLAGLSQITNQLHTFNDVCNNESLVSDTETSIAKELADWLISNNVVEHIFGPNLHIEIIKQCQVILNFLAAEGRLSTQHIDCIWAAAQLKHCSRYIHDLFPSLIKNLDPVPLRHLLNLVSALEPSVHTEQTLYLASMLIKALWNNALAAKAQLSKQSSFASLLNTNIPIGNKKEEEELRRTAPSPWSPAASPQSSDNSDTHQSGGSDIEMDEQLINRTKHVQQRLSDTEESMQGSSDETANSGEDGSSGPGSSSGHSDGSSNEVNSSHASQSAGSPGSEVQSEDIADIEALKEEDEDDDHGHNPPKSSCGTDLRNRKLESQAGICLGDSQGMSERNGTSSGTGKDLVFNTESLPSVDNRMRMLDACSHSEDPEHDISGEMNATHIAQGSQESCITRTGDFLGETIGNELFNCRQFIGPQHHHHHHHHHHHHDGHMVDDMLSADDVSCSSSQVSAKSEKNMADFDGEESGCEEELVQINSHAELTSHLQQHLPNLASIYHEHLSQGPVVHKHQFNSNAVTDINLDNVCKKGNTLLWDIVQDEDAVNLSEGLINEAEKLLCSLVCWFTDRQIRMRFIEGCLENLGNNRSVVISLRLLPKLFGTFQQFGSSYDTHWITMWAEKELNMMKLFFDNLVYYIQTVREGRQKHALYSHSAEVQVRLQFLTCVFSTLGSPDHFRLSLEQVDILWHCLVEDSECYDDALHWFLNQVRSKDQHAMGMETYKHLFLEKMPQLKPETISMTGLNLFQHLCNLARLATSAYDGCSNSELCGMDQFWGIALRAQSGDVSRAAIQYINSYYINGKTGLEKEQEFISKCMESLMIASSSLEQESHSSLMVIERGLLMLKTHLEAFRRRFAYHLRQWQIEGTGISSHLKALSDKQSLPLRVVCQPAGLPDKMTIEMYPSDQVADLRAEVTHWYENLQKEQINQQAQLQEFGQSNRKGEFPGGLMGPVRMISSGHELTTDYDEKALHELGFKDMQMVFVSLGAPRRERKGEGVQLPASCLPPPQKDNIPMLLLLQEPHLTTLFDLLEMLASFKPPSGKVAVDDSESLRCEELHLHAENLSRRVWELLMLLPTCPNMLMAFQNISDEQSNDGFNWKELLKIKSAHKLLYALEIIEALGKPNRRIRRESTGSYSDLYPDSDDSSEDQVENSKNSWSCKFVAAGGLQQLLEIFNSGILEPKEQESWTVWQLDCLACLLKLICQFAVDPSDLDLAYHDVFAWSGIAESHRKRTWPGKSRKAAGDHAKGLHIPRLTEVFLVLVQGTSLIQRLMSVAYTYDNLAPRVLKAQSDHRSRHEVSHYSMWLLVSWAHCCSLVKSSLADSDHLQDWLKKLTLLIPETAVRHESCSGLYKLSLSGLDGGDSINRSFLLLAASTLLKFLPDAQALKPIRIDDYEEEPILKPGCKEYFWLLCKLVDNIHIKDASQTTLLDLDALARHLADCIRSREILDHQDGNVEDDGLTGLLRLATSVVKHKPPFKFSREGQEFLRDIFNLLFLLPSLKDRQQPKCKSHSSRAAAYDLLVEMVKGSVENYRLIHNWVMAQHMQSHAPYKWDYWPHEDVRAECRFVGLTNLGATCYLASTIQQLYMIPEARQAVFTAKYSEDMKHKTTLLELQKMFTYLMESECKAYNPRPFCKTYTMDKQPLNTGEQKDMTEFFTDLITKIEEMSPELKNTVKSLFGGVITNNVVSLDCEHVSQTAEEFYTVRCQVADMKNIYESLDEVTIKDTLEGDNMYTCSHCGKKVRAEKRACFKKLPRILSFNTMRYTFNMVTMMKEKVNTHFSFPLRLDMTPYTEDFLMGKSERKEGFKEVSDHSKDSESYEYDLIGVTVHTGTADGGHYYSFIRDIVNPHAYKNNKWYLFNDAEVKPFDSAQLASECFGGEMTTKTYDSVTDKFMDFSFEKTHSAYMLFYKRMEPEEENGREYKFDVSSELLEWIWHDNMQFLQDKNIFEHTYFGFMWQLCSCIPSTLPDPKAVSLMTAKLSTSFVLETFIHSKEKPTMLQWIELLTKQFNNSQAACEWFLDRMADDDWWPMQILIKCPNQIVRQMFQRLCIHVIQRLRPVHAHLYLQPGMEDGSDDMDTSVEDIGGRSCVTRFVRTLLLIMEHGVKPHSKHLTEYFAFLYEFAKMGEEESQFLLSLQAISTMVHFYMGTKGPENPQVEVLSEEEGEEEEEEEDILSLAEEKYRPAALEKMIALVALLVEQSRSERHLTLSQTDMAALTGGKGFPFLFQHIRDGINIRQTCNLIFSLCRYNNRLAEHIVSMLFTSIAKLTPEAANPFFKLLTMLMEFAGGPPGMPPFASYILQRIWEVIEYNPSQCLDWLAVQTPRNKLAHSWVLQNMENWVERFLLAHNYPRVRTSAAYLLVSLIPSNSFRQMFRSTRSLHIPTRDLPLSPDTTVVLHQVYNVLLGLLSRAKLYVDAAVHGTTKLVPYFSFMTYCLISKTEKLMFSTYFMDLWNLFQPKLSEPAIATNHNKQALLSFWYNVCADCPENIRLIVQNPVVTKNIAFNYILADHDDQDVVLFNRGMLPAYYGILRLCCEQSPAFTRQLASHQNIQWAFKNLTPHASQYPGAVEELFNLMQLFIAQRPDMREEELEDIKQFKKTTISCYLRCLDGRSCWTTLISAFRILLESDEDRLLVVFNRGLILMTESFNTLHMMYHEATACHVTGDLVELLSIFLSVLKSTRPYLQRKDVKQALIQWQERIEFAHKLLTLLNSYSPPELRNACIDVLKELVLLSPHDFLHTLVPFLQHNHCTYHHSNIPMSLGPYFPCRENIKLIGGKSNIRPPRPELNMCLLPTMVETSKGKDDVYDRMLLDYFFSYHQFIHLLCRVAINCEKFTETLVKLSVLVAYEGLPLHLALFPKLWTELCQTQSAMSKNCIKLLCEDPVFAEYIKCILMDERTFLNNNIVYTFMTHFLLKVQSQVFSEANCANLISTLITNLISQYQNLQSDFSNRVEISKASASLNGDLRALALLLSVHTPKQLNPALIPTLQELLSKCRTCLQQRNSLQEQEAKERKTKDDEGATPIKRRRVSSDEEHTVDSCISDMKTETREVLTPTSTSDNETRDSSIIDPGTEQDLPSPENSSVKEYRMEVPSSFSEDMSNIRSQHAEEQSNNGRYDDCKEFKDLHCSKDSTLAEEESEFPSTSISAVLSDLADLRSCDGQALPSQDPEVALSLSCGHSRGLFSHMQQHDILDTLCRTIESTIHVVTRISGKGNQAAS
How it was run: (§1)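 Fragment (200 µM) or vehicle was incubated for 3 h with triplicate HEK293T lysate samples of 495 µg, which were then treated with Biotin-Ahx-Ub-VS at 0.5 µM final for 1 h. Labelled DUBs were enriched on NeutrAvidin, digested with LysC and trypsin, and analysed by diaPASEF LC-MS/MS. Values are average log2 fragment/vehicle ratios from an unpaired t-test on global-median-normalised Spectronaut label-free quantities, using proteins with ≥2 unique peptides.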

USP36 = biological target: T1, USP36 (UniProt Q9P275)
T1 sequence (whole entry): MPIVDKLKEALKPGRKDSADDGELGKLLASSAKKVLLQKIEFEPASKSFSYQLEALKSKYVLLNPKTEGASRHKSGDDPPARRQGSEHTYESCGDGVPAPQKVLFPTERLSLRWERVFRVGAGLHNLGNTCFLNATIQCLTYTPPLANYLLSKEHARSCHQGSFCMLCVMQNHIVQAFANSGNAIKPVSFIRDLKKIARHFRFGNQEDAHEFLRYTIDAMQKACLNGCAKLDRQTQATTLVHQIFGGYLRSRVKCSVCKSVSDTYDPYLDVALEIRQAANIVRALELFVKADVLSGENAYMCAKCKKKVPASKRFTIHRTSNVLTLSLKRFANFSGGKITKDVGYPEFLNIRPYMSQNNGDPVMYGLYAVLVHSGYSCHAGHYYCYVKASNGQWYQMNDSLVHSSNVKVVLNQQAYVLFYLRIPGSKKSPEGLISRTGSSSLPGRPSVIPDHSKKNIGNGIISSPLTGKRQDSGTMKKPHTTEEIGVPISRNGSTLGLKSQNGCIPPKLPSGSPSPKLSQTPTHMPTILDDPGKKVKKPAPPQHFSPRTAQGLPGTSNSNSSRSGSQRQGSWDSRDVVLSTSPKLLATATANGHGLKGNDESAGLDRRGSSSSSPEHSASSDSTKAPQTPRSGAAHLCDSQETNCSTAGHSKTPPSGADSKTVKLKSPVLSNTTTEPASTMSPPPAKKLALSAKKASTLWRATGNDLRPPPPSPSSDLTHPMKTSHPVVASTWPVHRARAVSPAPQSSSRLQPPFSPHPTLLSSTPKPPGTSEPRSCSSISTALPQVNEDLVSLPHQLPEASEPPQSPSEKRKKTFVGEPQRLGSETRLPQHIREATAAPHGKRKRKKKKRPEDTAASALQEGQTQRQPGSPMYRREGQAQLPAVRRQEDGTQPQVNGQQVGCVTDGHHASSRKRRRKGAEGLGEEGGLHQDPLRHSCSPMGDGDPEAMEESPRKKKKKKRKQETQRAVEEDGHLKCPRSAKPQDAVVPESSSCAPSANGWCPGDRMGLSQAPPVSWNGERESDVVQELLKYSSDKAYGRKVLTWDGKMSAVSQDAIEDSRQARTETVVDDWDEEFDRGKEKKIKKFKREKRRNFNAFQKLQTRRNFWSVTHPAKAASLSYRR
How it was run: as §1

USP38 = biological target: T2, USP38 (UniProt Q8NB14)
T2 sequence (whole entry): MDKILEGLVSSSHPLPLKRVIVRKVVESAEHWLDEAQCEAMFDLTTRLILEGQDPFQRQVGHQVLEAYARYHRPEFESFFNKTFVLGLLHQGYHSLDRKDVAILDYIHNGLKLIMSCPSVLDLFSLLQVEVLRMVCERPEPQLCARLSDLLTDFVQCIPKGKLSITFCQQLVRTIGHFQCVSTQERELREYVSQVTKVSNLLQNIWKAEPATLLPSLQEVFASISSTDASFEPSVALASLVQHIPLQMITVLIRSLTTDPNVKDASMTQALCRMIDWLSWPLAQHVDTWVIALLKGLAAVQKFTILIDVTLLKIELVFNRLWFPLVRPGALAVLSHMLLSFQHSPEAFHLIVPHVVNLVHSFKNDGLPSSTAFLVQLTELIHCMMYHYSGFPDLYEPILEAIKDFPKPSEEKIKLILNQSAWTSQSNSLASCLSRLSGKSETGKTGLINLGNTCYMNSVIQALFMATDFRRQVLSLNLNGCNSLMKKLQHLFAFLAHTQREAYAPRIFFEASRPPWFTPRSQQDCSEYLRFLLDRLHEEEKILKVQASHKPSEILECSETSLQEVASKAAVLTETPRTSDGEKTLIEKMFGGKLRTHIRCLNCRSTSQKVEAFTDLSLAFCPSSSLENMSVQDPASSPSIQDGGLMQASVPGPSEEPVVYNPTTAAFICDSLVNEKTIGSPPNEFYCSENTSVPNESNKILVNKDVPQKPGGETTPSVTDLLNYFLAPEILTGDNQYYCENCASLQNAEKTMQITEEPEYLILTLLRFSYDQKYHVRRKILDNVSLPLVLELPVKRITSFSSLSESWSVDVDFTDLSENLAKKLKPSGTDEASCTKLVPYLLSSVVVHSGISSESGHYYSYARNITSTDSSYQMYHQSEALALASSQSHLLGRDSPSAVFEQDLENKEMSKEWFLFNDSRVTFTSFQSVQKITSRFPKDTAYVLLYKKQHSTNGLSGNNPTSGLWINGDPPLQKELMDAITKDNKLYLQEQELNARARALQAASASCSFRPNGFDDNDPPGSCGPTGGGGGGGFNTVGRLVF
How it was run: as §1

USP39 = biological target: T3, USP39 (UniProt Q53GS9)
T3 sequence (whole entry): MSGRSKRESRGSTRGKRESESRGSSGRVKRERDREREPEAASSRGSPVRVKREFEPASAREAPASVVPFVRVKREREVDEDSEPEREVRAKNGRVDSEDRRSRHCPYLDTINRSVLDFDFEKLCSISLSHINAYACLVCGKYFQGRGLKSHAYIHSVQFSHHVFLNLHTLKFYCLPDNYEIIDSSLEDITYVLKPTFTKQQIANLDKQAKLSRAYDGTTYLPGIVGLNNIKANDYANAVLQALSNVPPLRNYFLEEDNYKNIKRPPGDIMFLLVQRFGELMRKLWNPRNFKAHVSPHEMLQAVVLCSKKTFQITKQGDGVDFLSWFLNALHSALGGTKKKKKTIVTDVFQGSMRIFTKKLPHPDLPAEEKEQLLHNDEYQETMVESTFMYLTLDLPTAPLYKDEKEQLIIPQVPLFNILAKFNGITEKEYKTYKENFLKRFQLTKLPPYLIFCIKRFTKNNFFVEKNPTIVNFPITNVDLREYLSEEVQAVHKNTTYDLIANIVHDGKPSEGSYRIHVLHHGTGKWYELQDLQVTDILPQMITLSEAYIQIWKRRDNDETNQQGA
How it was run: as §1

USP4 = biological target: T4, USP4 (UniProt Q13107)
T4 sequence (whole entry): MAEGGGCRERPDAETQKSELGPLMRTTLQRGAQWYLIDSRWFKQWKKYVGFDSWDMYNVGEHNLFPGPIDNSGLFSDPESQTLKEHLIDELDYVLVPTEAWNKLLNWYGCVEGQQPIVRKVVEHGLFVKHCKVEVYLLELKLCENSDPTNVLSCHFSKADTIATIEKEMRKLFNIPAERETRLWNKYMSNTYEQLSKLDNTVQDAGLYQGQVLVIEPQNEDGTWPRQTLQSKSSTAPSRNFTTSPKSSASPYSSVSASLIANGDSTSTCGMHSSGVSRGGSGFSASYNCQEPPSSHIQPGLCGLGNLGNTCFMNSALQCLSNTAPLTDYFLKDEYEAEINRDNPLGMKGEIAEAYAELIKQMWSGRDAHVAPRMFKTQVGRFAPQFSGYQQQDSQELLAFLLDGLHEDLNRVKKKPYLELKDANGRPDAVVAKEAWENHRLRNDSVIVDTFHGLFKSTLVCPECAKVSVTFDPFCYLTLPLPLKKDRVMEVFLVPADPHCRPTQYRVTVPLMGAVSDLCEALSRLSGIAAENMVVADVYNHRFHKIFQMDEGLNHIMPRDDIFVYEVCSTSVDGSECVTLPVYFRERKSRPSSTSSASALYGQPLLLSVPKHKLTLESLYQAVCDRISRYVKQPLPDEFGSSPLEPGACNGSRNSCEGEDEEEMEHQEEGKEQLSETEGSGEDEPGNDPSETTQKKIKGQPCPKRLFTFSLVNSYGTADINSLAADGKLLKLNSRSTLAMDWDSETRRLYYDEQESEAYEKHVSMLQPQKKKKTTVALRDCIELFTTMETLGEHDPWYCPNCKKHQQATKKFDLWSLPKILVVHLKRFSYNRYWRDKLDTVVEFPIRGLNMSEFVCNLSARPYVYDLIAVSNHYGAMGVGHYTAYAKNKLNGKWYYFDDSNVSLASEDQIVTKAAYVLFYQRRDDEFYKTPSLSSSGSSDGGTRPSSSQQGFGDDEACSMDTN
How it was run: as §1

Measured: log2 ratio of Biotin-Ahx-Ub-VS probe labelling

COc1cccc(CN(C)C(=O)CCl)c1
inactive: USP34 0.0183 | USP36 -0.187 | USP38 0.0437 | USP39 0.0189 | USP4 -0.4
